Bioassay records: PubChem, National Center for Advancing Translational Sciences (NCATS)
Most compounds without a hit are left out; they make up all but 2.4% or so of the library.
Cruzain inh Det: cruzain (T. cruzi) inhibition with detergent. P25779. purified cruzain, Z-FR-AMC fluorescence, 0.01% Triton. Potency, µM, for inactives: max response, negative = inhibition, most hits filed as inhibitors. actives 0.43% (n = 200,000). AID 1478;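 also: plate controls were neutral wells for no effect and buffer without enzyme for full effect; nearly all actives have a fitted effect of over 40% in size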
Target sequence (P25779 123-467 limits assumed): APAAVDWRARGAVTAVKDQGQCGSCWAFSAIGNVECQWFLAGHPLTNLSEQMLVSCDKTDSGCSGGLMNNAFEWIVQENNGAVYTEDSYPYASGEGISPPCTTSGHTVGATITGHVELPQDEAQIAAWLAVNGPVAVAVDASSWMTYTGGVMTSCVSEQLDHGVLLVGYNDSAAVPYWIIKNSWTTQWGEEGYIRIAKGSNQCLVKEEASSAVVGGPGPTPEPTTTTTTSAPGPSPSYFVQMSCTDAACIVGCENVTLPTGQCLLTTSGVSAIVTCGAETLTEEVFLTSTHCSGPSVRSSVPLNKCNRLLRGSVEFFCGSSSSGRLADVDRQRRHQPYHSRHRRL
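15 min RT preincubation of 1.5 nM cruzain with compound, then 2 uM Z-FR-AMC added; kinetic AMC fluorescence, 60 s delta. Triton X-100 0.01%, pH 5.5.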
Cruzain inh noDet: blocks cruzain activity in detergent-free assay. P25779. purified cruzain, Z-FR-AMC fluorescence, no detergent. Potency, µM, without a hit: max response, negative = inhibition, most hits filed as inhibitors. actives 2.3% (n = 200,000);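 also: plate controls were enzyme without inhibitor for no effect and buffer without enzyme for full effect; nearly all actives have a fitted effect of over 40% in size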
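Purified cruzain at 1.5 nM, pre-incubated 15 min with compound at room temperature in 100 mM sodium acetate pH 5.5, 5 mM DTT, 0.00005% Triton X-100. Reaction started with 2 uM Z-FR-AMC; AMC fluorescence increase over 60 s gives rate.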
Active calls of the source: *; ? = inconclusive. Calls follow the shape of the dose curve; as a rule, active = well fitted curve in the direction sought with a large enough effect; inconclusive = small, poorly fitted or top-dose-only effect, or another doubt; inactive = no such curve, though single readings can be large; an effect the other way counts as inactive or inconclusive. Potency is read from the fitted curve at half-maximal effect.

SMILES	Cruzain inh Det	Cruzain inh noDet
Cc1nn(-c2ccccc2)c(N2CCCC2)c1/C=N/NC(=O)c1cc(-c2ccccc2)nc2ccccc12	-5.3%	3.98µM*
O=C(O)C/C(=C\c1ccccc1)C(=O)O	3.3%	1.7%
COc1cccc(/C=N/NC(=O)c2ccc(=O)n(C)c2)c1O	-3.2%	-12.2%
Cc1ccc(CN2C(=O)C3(SCC(=O)N3c3ccc(C)c(C)c3)c3ccccc32)cc1 (stereo not given)	-9.3%	?
Cc1ccc(C)c(NC(c2ccccc2)c2nnc(-c3ccccc3F)o2)c1 (stereo not given)	-1.9%	3.7%
O=C(Nc1ccc(N=Nc2ccccc2)cc1)c1ccccc1Cl	-5.5%	-0.7%
Fc1ccccc1COc1ccc(/C=N/NC(=S)NCc2ccccc2)cc1	-0.9%	6.31µM*
C#CCn1c(=NC(=O)c2ccc(Cl)s2)sc2cccc(OC)c21	4.9%	?
O=C(O)C[C@H](Cc1ccc2c(c1)OCO2)C(=O)O	2.4%	-0.7%
O=C(O)[C@@H](O)[C@@H](O)C1[O][Sb][O][C@@H]1CO (stereo not given in full)	3.7%	4.5%
Cc1ccc(CN(Cc2cccn2-c2nnc(N3CCCC3=O)s2)C(=O)Nc2ccccc2Cl)cc1	-3.1%	4.9%
CC(=O)Nc1sc(C)c(C)c1C(=O)OCC(=O)Nc1cc(S(=O)(=O)N2CCCCC2)ccc1Cl	-5.1%	25.1µM*
O=c1[nH]c(SCc2c(F)cccc2Cl)nc2c1CCC2	-6.0%	-0.5%
O=C(NNC(=O)c1sc2cccc(Cl)c2c1Cl)NC1CCCCC1	-9.0%	-7.2%
CCCSc1ncc(Cl)c(C(=O)Nc2nc3ccc(C)cc3s2)n1	-2.5%	-0.9%
Cc1cc2cc(CN(Cc3cccs3)C(c3nnnn3C(C)(C)C)C(C)C)c3nnnn3c2cc1C (stereo not given)	-2.3%	7.94µM*
Oc1ccc([C@H](O)C2CCCCN2)cc1O (stereo not given in full)	1.3%	2.8%
O=C(COc1ccc(Br)cc1)Nc1cc(S(=O)(=O)N2CCCCC2)ccc1N1CCCCC1	-5.1%	?
CCOC(=O)c1ccc2c(c1)sc1nc(-c3ccc(OCC)cc3)cn12	-0.5%	-1.1%
C=CCOc1ccc2cccc(/C=N/NC(=O)c3cc4cc([N+](=O)[O-])ccc4s3)c2c1	0.5%	6.31µM*
Cc1ccc(Cl)cc1N(C)C(=O)c1cc2ccc3cccnc3c2[nH]1	-7.3%	26.1%
COc1ccc(C(=O)COC(=O)C(Cc2c[nH]c3ccccc23)NC(=O)c2ccc(C(C)(C)C)cc2)cc1 (stereo not given)	-0.7%	12.6µM*
COc1ccc(NCc2cc3cc4c(cc3n(CC(=O)Nc3ccc(F)cc3)c2=O)OCCO4)cc1	-4.6%	20µM*
COc1ccc(CNC(=O)c2cccs2)cc1	1.0%	4.1%
COc1ccc(Br)cc1CNC(=O)c1nn(-c2ccc(C)cc2)c(=O)c2c1c1ccccc1n2C	-1.8%	-7.7%
SMILES	Cruzain inh Det	Cruzain inh noDet
c1ccc(CN2CN=C(Nc3nc4ccccc4s3)NC2)cc1	?	-8.3%
Cc1ccc(NC(=O)CSc2nnc(-c3ccco3)c(-c3ccco3)n2)cc1	25.1µM*	10µM*
CCOC(=O)c1ccc(NC(=O)Nc2c[nH]c(=O)[nH]c2=O)cc1	2.3%	8.1%
O=C(CN1C(=O)c2ccccc2C1=O)OC(C(=O)c1ccc(Cl)cc1)c1ccccc1 (stereo not given)	1.6%	31.6µM*
N#Cc1ccccc1-c1ccc2ncnc(NCc3cccs3)c2c1	-13.0%	-7.7%
COc1ccc(OC)c(NC(=O)c2cccc(S(=O)(=O)N(Cc3ccccc3)c3ccccc3OC)c2)c1	-0.6%	?
O=C(O)c1cc2c(ccc3ccccc32)oc1=O	?	10µM*
CC(C)COc1ccc(-c2nn(-c3ccccc3)cc2C(=O)Nc2nccs2)cc1	-2.0%	10µM*
Cc1cc(C)c2oc(C(=O)Nc3c(C(=O)c4ccccc4)oc4ccccc34)cc(=O)c2c1	-0.2%	-4.3%
CCCCc1sc(-c2c(C#N)c(N)nc3c2CCCCC3)cc1[N+](=O)[O-]	-5.8%	-4.5%
Nc1ccc(Sc2cc(Cl)nc(N)n2)cc1	6.2%	12.6µM*
NNC(=O)Cc1cccnc1	-1.2%	0.0%
N#CCCCS(=O)(=O)c1nc2ccccc2s1	1.0%	-0.9%
CCOC(=O)c1c(NC(=O)c2cc3n(n2)C(C(F)(F)F)CC(c2cccs2)N3)sc(C)c1C (stereo not given)	-5.9%	6.31µM*
Cc1nn(C)c(C)c1CNC(=O)c1cc2n(n1)C(C(F)(F)F)CC(c1cccs1)N2 (stereo not given)	-3.0%	?
O=C(CSc1nnc(-c2ccco2)o1)c1ccccc1	-6.6%	15.8µM*
Cc1ccc(C(=O)C(OC(=O)CNC(=O)c2ccc(Cl)cc2)c2ccccc2)cc1 (stereo not given)	6.31µM*	10µM*
CC(c1ccccc1)N1CCn2c(nc3cc(NC(=O)c4cccs4)ccc32)C1 (stereo not given)	-4.3%	31.6µM*
Cc1ccc(C)c2nc(SCC(=O)NCc3cccs3)c(C#N)cc12	5.0%	-18.9%
CC1(C)Cc2c(C#N)c(NCCN3CCOCC3)nc(-c3ccco3)c2CO1	-7.7%	3.4%
COc1cc(O)c2c(O)c3c(c4c2c1[C@@]1(C4)C(C)=CCCC1(C)C)[C@H](O)[C@@]1(O)CC(=O)C(C(N)=O)=C(O)[C@]1(O)C3=O	6.0%	17.1%
COc1ccc(C)cc1NC(=O)Nc1ccc(Br)cn1	2.5%	25.1µM*
CCOC(=O)c1ccc(NC(=O)N2CCOc3ccccc32)cc1	-3.2%	10µM*
COc1ccc(-c2cccc(NS(=O)(=O)c3ccc(C)s3)c2)nn1	-4.1%	-5.9%
COc1ccc2c(Sc3ccc(Cl)cc3)c(C(=O)N3CCCCC3)[nH]c2c1	-8.4%	?
SMILES	Cruzain inh Det	Cruzain inh noDet
Cc1nc(NC(=O)CSc2nnc(-c3ccccc3)c(-c3ccccc3)n2)c(Cl)cc1Cl	-12.5%	?
COc1ccc(C(=O)N/N=C/c2ccc(OC)c(CN3CCCc4ccccc43)c2)cc1	-7.3%	15.8µM*
COc1ccc(Cl)cc1NC(=O)c1cc(S(=O)(=O)N2CCc3ccccc32)cn1C	-1.5%	0.7%
Cc1nc(NC(=O)c2cccc(-c3cc4ccccc4oc3=O)c2)ccc1Br	-10.6%	20µM*
O=C(N[C@@]1(C(=O)O)C[C@@H]1c1ccccc1)c1ccccc1	-3.4%	12.0%
COc1ccc(S(=O)(=O)N2CCC(CN3C(=O)c4cccc5cccc(c45)C3=O)CC2)cc1	-3.3%	25.1µM*
O=C(NC(NC(=S)Nc1ccccc1)C(Cl)(Cl)Cl)c1cccc(Cl)c1 (stereo not given)	?	-9.1%
Cc1ccccc1NC(=O)CN(C)S(=O)(=O)c1cccc2nsnc12	-1.9%	-23.5%
Cc1ccc(C)c(CN2C(=O)C3(OCCCO3)c3ccccc32)c1	-6.2%	-2.7%
O=C(Nc1c(C(=O)N2CCN(c3ccccc3)CC2)oc2ccccc12)c1ccc(Br)o1	-8.3%	?
CCS(=O)(=O)N1CCCc2cc(C(=O)Nc3cc([N+](=O)[O-])ccc3C)ccc21	-10.0%	-14.5%
COc1ccc(C(=O)c2c(N)c(-c3nc(-c4ccccc4)cs3)c3ccccn23)cc1	-2.9%	7.94µM*
